Measurements from PubChem BioAssay (NCI).
Compounds without any hit were thinned out: in the full panel of roughly 79,000, 15% have a hit. Activity calls are given as the source filed them. Rule as the data show it: active = growth inhibition above about 70%; inactive = the rest.

Key:
[1] = NCI Yeast Anticancer Drug Screen. Data for the rad52 strain (AID 147);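 also: 0% = growth of vehicle-treated control cultures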; settings: S. cerevisiae rad52 mutant growth inhibition, hits give high values
In short: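 Compounds are applied to a genetically defined yeast strain lacking normal DNA damage repair, and inhibition of growth is expressed relative to cultures given vehicle only.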

[2] = NCI Yeast Anticancer Drug Screen. Data for the wt1 strain (AID 149);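 also: 0% = growth of vehicle-treated wt1 cultures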; settings: S. cerevisiae wt1 strain (SPY 50644) growth inhibition, hits give high values
In short: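 Growth inhibition read against vehicle controls after compound exposure of the wt1 yeast strain.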

[3] = NCI Yeast Anticancer Drug Screen. Data for the rad50EPP+ strain (AID 151);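 also: 0% = growth of vehicle-treated control cultures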; settings: S. cerevisiae rad50 mutant strain, hits give high values
In short: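 Compounds were applied to the rad50EPP+ yeast strain, which bears a defined DNA repair alteration, and growth inhibition was determined relative to vehicle-treated cultures.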

[4] = NCI Yeast Anticancer Drug Screen. Data for the mgt1 strain (AID 153); settings: S. cerevisiae mgt1 mutant growth inhibition, hits give high values
In short: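 Strain: mgt1 yeast, one of a set carrying defined DNA damage repair or cell cycle control alterations. Compound-treated growth compared with vehicle.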

[5] = NCI Yeast Anticancer Drug Screen. Data for the rad50 strain (AID 155);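 also: 0% = growth of vehicle-only cultures of the same strain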; settings: S. cerevisiae rad50 strain growth inhibition, hits give high values
In short: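 Readout: growth inhibition relative to vehicle-treated cultures. Compound exposure was carried out in a genetically defined yeast strain deficient in DNA damage repair.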

[6] = NCI Yeast Anticancer Drug Screen. Data for the mec2-1 strain (AID 157); settings: S. cerevisiae mec2-1 strain, hits give high values
In short: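 Strain: mec2-1 (DNA repair/cell cycle alteration). Compound exposure, then growth measured; inhibition expressed relative to vehicle.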

[7] = NCI Yeast Anticancer Drug Screen. Data for the sgs1 mgt1 strain (AID 161);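 also: 0% = growth of cultures given vehicle only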; settings: S. cerevisiae sgs1 mgt1 strain, hits give high values
In short: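 Genetically altered yeast, compound exposure, growth inhibition relative to vehicle.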

[8] = NCI Yeast Anticancer Drug Screen. Data for the CLN2oe strain (AID 163);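 also: 0% = growth of vehicle-only control cultures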; settings: S. cerevisiae CLN2oe strain, hits give high values
In short: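 Growth of a genetically modified yeast strain is measured after compound exposure and compared with cultures given vehicle alone.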

[9] = NCI Yeast Anticancer Drug Screen. Data for the cln2 rad14 strain (AID 165);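 also: 0% = growth equal to vehicle treated cultures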; settings: S. cerevisiae cln2 rad14 strain, hits give high values
In short: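 Compounds are applied to the cln2 rad14 yeast strain, and growth is then compared with that of vehicle-treated cultures to give inhibition.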

[10] = NCI Yeast Anticancer Drug Screen. Data for the bub3 strain (AID 167); settings: S. cerevisiae bub3 mutant strain, hits give high values
In short: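 Readout: yeast growth inhibition, expressed relative to vehicle-only wells. The test organism is a mutant strain from a panel with lesions in DNA repair or checkpoint genes.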

[11] = NCI Yeast Anticancer Drug Screen. Data for the wt2 strain (AID 169);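 also: 0% = growth of vehicle-treated yeast cultures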; settings: S. cerevisiae wt2 strain growth inhibition, hits give high values
In short: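 This strain belongs to a panel of yeast strains with defined genetic alterations in DNA damage repair or cell cycle control. Compounds are applied, and growth inhibition is measured against vehicle-treated cultures.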

[12] = NCI Yeast Anticancer Drug Screen. Data for the mlh1 strain (AID 171);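 also: 0% = growth of vehicle-treated control cultures of the same strain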; settings: S. cerevisiae mlh1 strain growth inhibition, hits give high values
In short: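 Growth of the mutant yeast strain after compound exposure, expressed as inhibition relative to vehicle-only controls.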

[13] = NCI Yeast Anticancer Drug Screen. Data for the sgs1 strain (AID 173);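 also: 0% = growth of vehicle-only control cultures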; settings: S. cerevisiae sgs1 mutant, hits give high values
In short: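 Growth of a yeast strain bearing a defined genetic alteration is measured after compound treatment. Inhibition is expressed relative to vehicle-only controls.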

[14] = NCI Yeast Anticancer Drug Screen. Data for the mlh1 rad18 strain (AID 175); settings: S. cerevisiae mlh1 rad18 strain growth inhibition, hits give high values
In short: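 Read-out is yeast growth inhibition, calculated against vehicle-only controls. The compound was applied to a strain engineered with DNA damage repair alterations.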

[15] = NCI Yeast Anticancer Drug Screen. Data for the rad14 strain (AID 159);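 also: 0% = growth of vehicle-treated control cultures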; settings: S. cerevisiae rad14 strain growth inhibition, hits give high values
In short: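 Growth inhibition vs vehicle controls; genetically altered yeast strain (DNA damage repair defect) treated with test compounds.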

[16] = NCI Yeast Anticancer Drug Screen. Data for the rad18 strain (AID 177); settings: S. cerevisiae rad18 mutant growth inhibition, hits give high values
In short: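 Growth of the mutant yeast strain after compound exposure, normalised to vehicle-only cultures.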

[17] = at 5.0 µM (retest, dose inferred, filed as 0.5)
[18] = at 50.0 µM (retest, dose inferred, filed as 5.0)

Measured: growth inhibition

COc1cc(O)c2c(O)c3c(c4c2c1[C@]1(C4)C(C)=CCCC1(C)C)[C@H](O)[C@@]1(O)CC(=O)C(C(N)=O)=C(O)[C@@]1(O)C3=O
inactive: [1]; at 1.2 µM -1% | [2]; at 1.2 µM -16% | [2]; at 3.7 µM 56% | [3]; at 1.2 µM -52% | [3]; at 3.7 µM 60% | [4]; at 1.2 µM -16% | [5]; at 1.2 µM -37% | [5]; [17] 2% | [6]; at 1.2 µM -36% | [7]; [17] 21% | [8]; at 1.2 µM -6% | [9]; [17] 1% | [10]; at 1.2 µM -1% | [10]; [17] -7% | [11]; at 1.2 µM -30% | [11]; at 3.7 µM -16% | [12]; at 1.2 µM -21% | [12]; at 3.7 µM 67% | [13]; at 1.2 µM -38% | [14]; [17] -5%
active: [1]; at 3.7 µM 92% | [1]; at 11.0 µM 98% | [1]; at 33.0 µM 98% | [1]; at 100.0 µM 95% | [2]; at 11.0 µM 98% | [2]; at 33.0 µM 97% | [2]; at 100.0 µM 93% | [3]; at 11.0 µM 97% | [3]; at 33.0 µM 96% | [3]; at 100.0 µM 89% | [4]; at 3.7 µM 94% | [4]; at 11.0 µM 99% | [4]; at 33.0 µM 98% | [4]; at 100.0 µM 93% | [5]; at 3.7 µM 87% | [5]; at 11.0 µM 97% | [5]; at 33.0 µM 96% | [5]; [18] 97% | [5]; at 50.0 µM 97% | [5]; at 100.0 µM 92% | [6]; at 3.7 µM 87% | [6]; [17] 83% | [6]; at 11.0 µM 98% | [6]; at 33.0 µM 98% | [6]; [18] 98% | [6]; at 50.0 µM 98.7% | [6]; at 100.0 µM 94% | [7]; [18] 98% | [7]; at 50.0 µM 98.7% | [8]; at 3.7 µM 94% | [8]; at 11.0 µM 98% | [8]; at 33.0 µM 97% | [8]; at 100.0 µM 93% | [9]; [18] 98% | [9]; at 50.0 µM 98.1% | [10]; at 3.7 µM 77% | [10]; at 11.0 µM 98% | [10]; at 33.0 µM 97% | [10]; [18] 98% | [10]; at 50.0 µM 98.2% | [10]; at 100.0 µM 94% | [11]; at 11.0 µM 97% | [11]; at 33.0 µM 96% | [11]; at 100.0 µM 95% | [12]; at 11.0 µM 97% | [12]; at 33.0 µM 97% | [12]; at 100.0 µM 95% | [13]; at 3.7 µM 88% | [13]; at 11.0 µM 97% | [13]; at 33.0 µM 97% | [13]; at 100.0 µM 93% | [14]; [18] 97% | [14]; at 50.0 µM 96.8%

COC(COC(=O)N1CCN(C=O)CC1)C1=C(N2CC2)C(=O)C(C)=C(N2CC2)C1=O (stereo unspecified)
inactive: [1]; at 1.2 µM 4% | [1]; at 3.7 µM 18% | [1]; at 11.0 µM 30% | [1]; at 33.0 µM 66% | [2]; at 1.2 µM 10% | [2]; at 3.7 µM 12% | [2]; at 11.0 µM 22% | [2]; at 33.0 µM 39% | [2]; at 100.0 µM 47% | [3]; at 1.2 µM -44% | [3]; at 3.7 µM -38% | [3]; at 11.0 µM -35% | [3]; at 33.0 µM -8% | [3]; at 100.0 µM -5% | [5]; at 1.2 µM 17% | [5]; at 3.7 µM 35% | [5]; [17] 64% | [5]; at 11.0 µM 43% | [5]; at 33.0 µM 53% | [5]; [18] 22% | [5]; at 50.0 µM 35.3% | [6]; at 1.2 µM -6% | [6]; at 3.7 µM 1% | [6]; [17] 19% | [6]; at 11.0 µM 6% | [6]; at 33.0 µM 36% | [6]; [18] 35% | [6]; at 50.0 µM 32.9% | [6]; at 100.0 µM 67% | [15]; at 1.2 µM 4% | [15]; at 3.7 µM 1% | [15]; at 11.0 µM 6% | [15]; at 33.0 µM 39% | [7]; [17] -8% | [7]; [18] 26% | [7]; at 50.0 µM 40.4% | [8]; at 1.2 µM 12% | [8]; at 3.7 µM 23% | [8]; at 11.0 µM 25% | [8]; at 33.0 µM 29% | [8]; at 100.0 µM 53% | [9]; [17] -11% | [9]; [18] 27% | [9]; at 50.0 µM 34.5% | [10]; at 1.2 µM -18% | [10]; at 3.7 µM -3% | [10]; [17] -2% | [10]; at 11.0 µM -4% | [10]; at 33.0 µM 10% | [10]; [18] 1% | [10]; at 50.0 µM -10.2% | [10]; at 100.0 µM 18% | [11]; at 1.2 µM -27% | [11]; at 3.7 µM -33% | [11]; at 11.0 µM -25% | [11]; at 33.0 µM -17% | [11]; at 100.0 µM -2% | [12]; at 1.2 µM -7% | [12]; at 3.7 µM -32% | [12]; at 11.0 µM -9% | [12]; at 33.0 µM 17% | [12]; at 100.0 µM 38% | [14]; [17] 23% | [16]; at 1.2 µM 26% | [16]; at 3.7 µM 59%
active: [1]; at 100.0 µM 79% | [5]; at 100.0 µM 79% | [15]; at 100.0 µM 74% | [14]; [18] 74% | [14]; at 50.0 µM 79.4% | [16]; at 11.0 µM 79% | [16]; at 33.0 µM 89% | [16]; at 100.0 µM 93%

O=C1OC2C(O1)C1(Cl)C(Cl)=C(Cl)C2(Cl)C1(Cl)Cl (stereo unspecified)
active: [5]; at 50.0 µM 85.2% | [6]; [18] 90% | [6]; at 50.0 µM 87.8%
inactive: [1]; at 1.2 µM -3% | [1]; at 3.7 µM -2% | [1]; at 11.0 µM -1% | [1]; at 33.0 µM 0% | [1]; at 100.0 µM 1% | [2]; at 1.2 µM -4% | [2]; at 3.7 µM -3% | [2]; at 11.0 µM -3% | [2]; at 33.0 µM -7% | [2]; at 100.0 µM -7% | [3]; at 1.2 µM -1% | [3]; at 3.7 µM 0% | [3]; at 11.0 µM 0% | [3]; at 33.0 µM -3% | [3]; at 100.0 µM -2% | [5]; at 1.2 µM -2% | [5]; at 3.7 µM -3% | [5]; [17] 2% | [5]; at 11.0 µM -2% | [5]; at 33.0 µM -3% | [5]; [18] 41% | [5]; at 100.0 µM -1% | [6]; at 1.2 µM -4% | [6]; at 3.7 µM -4% | [6]; [17] 3% | [6]; at 11.0 µM -3% | [6]; at 33.0 µM -3%
